# Measurements reported in PubChem BioAssay (NCATS).
# Inconclusive results are not listed. A call without a number means that no potency is given here. Unmarked numbers belong to inactive results. Activity calls are given as the source filed them. Calls follow the shape of the dose curve; as a rule, active = well fitted inhibition curve with a large enough effect; inconclusive = small, poorly fitted or top-dose-only effect; inactive = flat fitted curve, though single readings scatter.
# What was measured:
# [1] = qHTS profiling for inhibitors of Plasmodium falciparum proliferation (AID 504749); as to all read-outs here: nearly all actives have a fitted effect of over 60% in size; conditions: P. falciparum in erythrocytes, SYBR Green DNA, 72 h; for activity, negative = inhibition: at 28.7 µM (top of the series)
# Summary of the method: (§1)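 SYBR Green fluorescence (ex 485 nm, em 535 nm) reports parasite DNA after 72 h compound exposure of infected red cells at 0.3% parasitemia, 2.5% hematocrit; signal normalized to 0.29 uM artemisinin and vehicle wells.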
# 3D7 = test: as above; conditions: P. falciparum in erythrocytes, SYBR Green DNA, 72 h; series mostly up to 28.7 µM
# Summary of the method: as §1
# 7G8 = test: as above; conditions: P. falciparum in erythrocytes, SYBR Green DNA, 72 h; series mostly up to 28.7 µM
# Summary of the method: as §1
# AA1029 = test: as above; conditions: P. falciparum in erythrocytes, SYBR Green DNA, 72 h; series mostly up to 28.7 µM
# Summary of the method: as §1
# AS120 = test: as above; conditions: P. falciparum in erythrocytes, SYBR Green DNA, 72 h; series mostly up to 28.7 µM
# Summary of the method: as §1
# ATS189 = test: as above; conditions: P. falciparum in erythrocytes, SYBR Green DNA, 72 h; series mostly up to 28.7 µM
# Summary of the method: as §1
# ATS95 = test: as above; conditions: P. falciparum in erythrocytes, SYBR Green DNA, 72 h; series mostly up to 28.7 µM
# Summary of the method: as §1
# C2A = test: as above; conditions: P. falciparum in erythrocytes, SYBR Green DNA, 72 h; series mostly up to 28.7 µM
# Summary of the method: as §1
# CP185 = test: as above; conditions: P. falciparum in erythrocytes, SYBR Green DNA, 72 h; series mostly up to 28.7 µM
# Summary of the method: as §1
# CP191 = test: as above; conditions: P. falciparum in erythrocytes, SYBR Green DNA, 72 h; series mostly up to 28.7 µM
# Summary of the method: as §1
# CP192 = test: as above; conditions: P. falciparum in erythrocytes, SYBR Green DNA, 72 h; series mostly up to 28.7 µM
# Summary of the method: as §1
# CP194 = test: as above; conditions: P. falciparum in erythrocytes, SYBR Green DNA, 72 h; series mostly up to 28.7 µM
# Summary of the method: as §1
# CP201 = test: as above; conditions: P. falciparum in erythrocytes, SYBR Green DNA, 72 h; series mostly up to 28.7 µM
# Summary of the method: as §1
# CP203 = test: as above; conditions: P. falciparum in erythrocytes, SYBR Green DNA, 72 h; series mostly up to 28.7 µM
# Summary of the method: as §1
# CP211 = test: as above; conditions: P. falciparum in erythrocytes, SYBR Green DNA, 72 h; series mostly up to 28.7 µM
# Summary of the method: as §1
# CP215 = test: as above; conditions: P. falciparum in erythrocytes, SYBR Green DNA, 72 h; series mostly up to 28.7 µM
# Summary of the method: as §1
# CP217 = test: as above; conditions: P. falciparum in erythrocytes, SYBR Green DNA, 72 h; series mostly up to 28.7 µM
# Summary of the method: as §1
# CP237 = test: as above; conditions: P. falciparum in erythrocytes, SYBR Green DNA, 72 h; series mostly up to 28.7 µM
# Summary of the method: as §1
# CP238 = test: as above; conditions: P. falciparum in erythrocytes, SYBR Green DNA, 72 h; series mostly up to 28.7 µM
# Summary of the method: as §1
# Potency is read from the fitted curve at half-maximal effect.
structure (smiles),measurement,setting,value
Cc1cccc(C)c1NC(=O)c1ccccc1C(=O)O,"activity, negative = inhibition",[1]; parasite line A,19.5%
same,"activity, negative = inhibition",[1]; parasite line B,8.59%
same,Potency,3D7,inactive
same,Potency,7G8,inactive
same,Potency,AA1029,inactive
same,Potency,AS120,inactive
same,Potency,ATS189,inactive
same,Potency,ATS95,inactive
same,Potency,C2A,inactive
same,Potency,CP185,inactive
same,Potency,CP191,inactive
same,Potency,CP192,inactive
same,Potency,CP194,inactive
same,Potency,CP201,inactive
same,Potency,CP203,inactive
same,Potency,CP211,inactive
same,Potency,CP215,inactive
same,Potency,CP217,inactive
same,Potency,CP237,inactive
same,Potency,CP238,inactive
CCCCCCCCCCCCCCCC(=O)O,"activity, negative = inhibition",[1]; parasite line A,-0.389%
same,"activity, negative = inhibition",[1]; parasite line B,7.62%
same,Potency,3D7,inactive
same,Potency,7G8,inactive
same,Potency,AA1029,inactive
same,Potency,AS120,inactive
same,Potency,ATS189,inactive
same,Potency,ATS95,inactive
same,Potency,C2A,inactive
same,Potency,CP185,inactive
same,Potency,CP191,inactive
same,Potency,CP192,inactive
same,Potency,CP194,inactive
same,Potency,CP201,inactive
same,Potency,CP203,inactive
same,Potency,CP211,inactive
same,Potency,CP215,inactive
same,Potency,CP217,inactive
same,Potency,CP237,inactive
same,Potency,CP238,inactive
O=S(=O)(O)c1ccc(O)cc1,"activity, negative = inhibition",[1]; parasite line A,4.42%
same,"activity, negative = inhibition",[1]; parasite line B,-3.84%
same,Potency,3D7,inactive
same,Potency,7G8,inactive
same,Potency,AA1029,inactive
same,Potency,AS120,inactive
same,Potency,ATS189,inactive
same,Potency,ATS95,inactive
same,Potency,C2A,inactive
same,Potency,CP185,inactive
same,Potency,CP191,inactive
same,Potency,CP192,inactive
same,Potency,CP194,inactive
same,Potency,CP201,inactive
same,Potency,CP203,inactive
same,Potency,CP211,inactive
same,Potency,CP215,inactive
same,Potency,CP217,inactive
same,Potency,CP237,inactive
same,Potency,CP238,inactive
CC(=O)Nc1ccc(OCC(O)CNC(C)C)cc1 (centres undefined),"activity, negative = inhibition",[1]; parasite line A,13.4%
same,"activity, negative = inhibition",[1]; parasite line B,11.8%
same,Potency,3D7,inactive
same,Potency,7G8,inactive
same,Potency,AA1029,inactive
same,Potency,AS120,inactive
same,Potency,ATS189,inactive
same,Potency,ATS95,inactive
same,Potency,C2A,inactive
same,Potency,CP185,inactive
same,Potency,CP191,inactive
same,Potency,CP192,inactive
same,Potency,CP194,inactive
same,Potency,CP201,inactive
same,Potency,CP203,inactive
same,Potency,CP211,inactive
same,Potency,CP215,inactive
same,Potency,CP217,inactive
same,Potency,CP237,inactive
same,Potency,CP238,inactive
CCN(CC)CCNc1ccc(CO)c2sc3ccccc3c(=O)c12,Potency,[1]; parasite line A,1780 nM (active)
same,Potency,[1]; parasite line B,3550 nM (active)
same,Potency,3D7,2000 nM (active)
same,Potency,7G8,2000 nM (active)
same,Potency,AA1029,2240 nM (active)
same,Potency,AS120,1000 nM (active)
same,Potency,ATS189,794 nM (active)
same,Potency,ATS95,2000 nM (active)
same,Potency,C2A,794 nM (active)
same,Potency,CP185,1000 nM (active)
same,Potency,CP191,355 nM (active)
same,Potency,CP192,1690 nM (active)
same,Potency,CP194,3380 nM (active)
same,Potency,CP201,7570 nM (active)
same,Potency,CP203,4260 nM (active)
same,Potency,CP211,4260 nM (active)
same,Potency,CP215,4260 nM (active)
same,Potency,CP217,2820 nM (active)
same,Potency,CP237,891 nM (active)
same,Potency,CP238,1000 nM (active)
CCCCN=C(N)N=C(N)N,"activity, negative = inhibition",[1]; parasite line A,-1.88%
same,"activity, negative = inhibition",[1]; parasite line B,0.415%
same,Potency,3D7,inactive
same,Potency,7G8,inactive
same,Potency,AA1029,inactive
same,Potency,AS120,inactive
same,Potency,ATS189,inactive
same,Potency,ATS95,inactive
same,Potency,C2A,inactive
same,Potency,CP185,inactive
same,Potency,CP191,inactive
same,Potency,CP192,inactive
same,Potency,CP194,inactive
same,Potency,CP201,inactive
same,Potency,CP203,inactive
same,Potency,CP211,inactive
same,Potency,CP215,inactive
same,Potency,CP217,inactive
same,Potency,CP237,inactive
same,Potency,CP238,inactive
CCCCNC(=O)NS(=O)(=O)c1ccc(N)cc1,"activity, negative = inhibition",[1]; parasite line A,5.61%
same,"activity, negative = inhibition",[1]; parasite line B,12.3%
same,Potency,3D7,inactive
same,Potency,7G8,inactive
same,Potency,AA1029,inactive
same,Potency,AS120,inactive
same,Potency,ATS189,inactive
same,Potency,ATS95,inactive
same,Potency,C2A,inactive
same,Potency,CP185,inactive
same,Potency,CP191,inactive
same,Potency,CP192,inactive
same,Potency,CP194,inactive
same,Potency,CP201,inactive
same,Potency,CP203,inactive
same,Potency,CP211,inactive
same,Potency,CP215,inactive
same,Potency,CP217,inactive
same,Potency,CP237,inactive
same,Potency,CP238,inactive
Oc1ccccc1C=NCc1ccccc1,"activity, negative = inhibition",[1]; parasite line A,2.18%
same,"activity, negative = inhibition",[1]; parasite line B,-16.9%
same,Potency,3D7,inactive
same,Potency,7G8,inactive
same,Potency,AA1029,inactive
same,Potency,AS120,inactive
same,Potency,ATS189,inactive
same,Potency,ATS95,inactive
same,Potency,C2A,inactive
same,Potency,CP185,inactive
same,Potency,CP191,inactive
same,Potency,CP192,inactive
same,Potency,CP194,inactive
same,Potency,CP201,inactive
same,Potency,CP203,inactive
same,Potency,CP211,inactive
same,Potency,CP215,inactive
same,Potency,CP217,inactive
same,Potency,CP237,inactive
same,Potency,CP238,inactive
Cc1cc(C)cc(OCC2CNC(=O)O2)c1 (centres undefined),"activity, negative = inhibition",[1]; parasite line A,-4.76%
same,"activity, negative = inhibition",[1]; parasite line B,4.34%
same,Potency,3D7,inactive
same,Potency,7G8,inactive
same,Potency,AA1029,inactive
same,Potency,AS120,inactive
same,Potency,ATS189,inactive
same,Potency,ATS95,inactive
same,Potency,C2A,inactive
same,Potency,CP185,inactive
same,Potency,CP191,inactive
same,Potency,CP192,inactive
same,Potency,CP194,inactive
same,Potency,CP201,inactive
same,Potency,CP203,inactive
same,Potency,CP211,inactive
same,Potency,CP215,inactive
same,Potency,CP217,inactive
same,Potency,CP237,inactive
same,Potency,CP238,inactive
CC(=O)N[C@@H](CCC(=O)O)C(=O)O,"activity, negative = inhibition",[1]; parasite line A,4.59%
same,"activity, negative = inhibition",[1]; parasite line B,2.94%
same,Potency,3D7,inactive
same,Potency,7G8,inactive
same,Potency,AA1029,inactive
same,Potency,AS120,inactive
same,Potency,ATS189,inactive
same,Potency,ATS95,inactive
same,Potency,C2A,inactive
same,Potency,CP185,inactive
same,Potency,CP191,inactive
same,Potency,CP192,inactive
same,Potency,CP194,inactive
same,Potency,CP201,inactive
same,Potency,CP203,inactive
same,Potency,CP211,inactive
same,Potency,CP215,inactive
same,Potency,CP217,inactive
same,Potency,CP237,inactive
same,Potency,CP238,inactive
O=C(O)Cc1csc(-c2ccc(Cl)cc2)n1,"activity, negative = inhibition",[1]; parasite line A,1.5%
same,"activity, negative = inhibition",[1]; parasite line B,8.07%
same,Potency,3D7,inactive
same,Potency,7G8,inactive
same,Potency,AA1029,inactive
same,Potency,AS120,inactive
same,Potency,ATS189,inactive
same,Potency,ATS95,inactive
same,Potency,C2A,inactive
same,Potency,CP185,inactive
same,Potency,CP191,inactive
same,Potency,CP192,inactive
same,Potency,CP194,inactive
same,Potency,CP201,inactive
same,Potency,CP203,inactive
same,Potency,CP211,inactive
same,Potency,CP215,inactive
same,Potency,CP217,inactive
same,Potency,CP237,inactive
same,Potency,CP238,inactive
Cc1cccc(C)c1NC(=O)CN1CCCC1,"activity, negative = inhibition",[1]; parasite line A,-5.07%
same,"activity, negative = inhibition",[1]; parasite line B,5.99%
same,Potency,3D7,inactive
same,Potency,7G8,inactive
same,Potency,AA1029,inactive
same,Potency,AS120,inactive
same,Potency,ATS189,inactive
same,Potency,ATS95,inactive
same,Potency,C2A,inactive
same,Potency,CP185,inactive
same,Potency,CP191,inactive
same,Potency,CP192,inactive
same,Potency,CP194,inactive
same,Potency,CP201,inactive
same,Potency,CP203,inactive
same,Potency,CP211,inactive
same,Potency,CP215,inactive
same,Potency,CP217,inactive
same,Potency,CP238,inactive
